Measured values reported in PubChem BioAssay (NCATS).
Where “and” joins values, the source holds several entries; their conditions need not be identical. Equal values may be shown once. Inconclusive results are not listed. Calls of active or inactive are those of the source. Unless noted, calls follow the shape of the dose curve; as a rule, active = well fitted curve in the direction sought with a large enough effect; inconclusive = small, poorly fitted or top-dose-only effect, or another doubt; inactive = no such curve, though single readings can be large; an effect the other way counts as inactive or inconclusive.

Assays:
[1] = Cell Viability - BJ (AID 421; calls by dose curve;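 also: potency is read from the fitted curve at half-maximal effect; cells exposed to compound for 40 hours at 37 °C before readout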); conditions: BJ fibroblast viability, qHTS
Procedure, shortened: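 Cytotoxicity in human BJ foreskin fibroblasts is scored as loss of cellular ATP after a 40-hour exposure, measured by luciferase luminescence. Controls are DMSO and 100 uM tamoxifen.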

[2] = Cell Viability - Jurkat (AID 426;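 active = dose-dependent loss of cell ATP signal giving a full or clear fitted curve, ranked by lower potency value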; also: potency is read from the fitted curve at half-maximal effect); conditions: qHTS
Procedure, shortened: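 Jurkat (clone E6-1, human T-cell leukemia) cells, 5000/well in complete medium, were exposed to compound for 40 hr at 37 °C. Viability was read as intracellular ATP by CellTiter-Glo luminescence; AC50 came from Hill fits of concentration-response data.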

[3] = Cell Viability - Hek293 (AID 427;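 active = compounds whose dose-response curve shows a full or clear partial loss of cell viability, called from curve shape rather than a numeric limit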;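 also: potency is read from the fitted curve at half-maximal effect; cells exposed to compound for 40 hours at 37 °C before reading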); conditions: qHTS
Procedure, shortened: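 qHTS, human embryonic kidney (adenovirus-transformed) cells; 40 hr cpd, 37 °C; CellTiter-Glo ATP luminescence. Norm: DMSO = 0, 100 uM tamoxifen = 100% inhibition. Hill-fit AC50.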

[4] = Cell Viability - HepG2 (AID 433; calls by dose curve;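 also: potency is read from the fitted curve at half-maximal effect; potency for ATP loss meaning cytotoxicity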); conditions: qHTS
Procedure, shortened: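 Cytotoxicity read as ATP loss (CellTiter-Glo luminescence) after 40 hr compound exposure of HepG2, 1500 cells/well, 37 °C. AC50 by Hill equation; 0% set by DMSO, 100% inhibition by 100 uM tamoxifen.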

[5] = Cell Viability - MRC5 (AID 434; calls by dose curve;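 also: potency is read from the fitted curve at half-maximal effect; potency reflects cytotoxicity seen as loss of intracellular ATP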); conditions: MRC5 lung fibroblast viability, qHTS
Procedure, shortened: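 MRC5 normal human lung fibroblasts, 1500 cells/well, exposed to compound for 40 hr at 37 C. Cellular ATP was read by CellTiter-Glo luminescence; data normalized to DMSO and 100 uM tamoxifen, with AC50 from Hill fits.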

[6] = Cell Viability - SK-N-SH (AID 435; calls by dose curve; also: potency is read from the fitted curve at half-maximal effect); conditions: SK-N-SH neuroblastoma cell viability qHTS
Procedure, shortened: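 qHTS cytotoxicity: CellTiter-Glo ATP luminescence after 40 h compound exposure of human neuroblastoma SK-N-SH cells at 37 °C. AC50 derived by Hill-equation fitting, with DMSO as basal and 100 uM tamoxifen as full inhibition.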

[7] = Cellular Toxicity (caspase-3) HepG2 (AID 654); conditions: HepG2 caspase-3 activation, luminescence, 0% = DMSO only, 100% = tamoxifen; series mostly up to 92.2 µM;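 also: cells exposed to compound for 16 hours before reading; 0% = DMSO alone and 100% = caspase signal from 100 µM tamoxifen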
Procedure, shortened: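 HepG2 cells (1500/well) in complete medium were treated with compounds for 16 hr at 37 °C. Caspase-3/7 activity was then read as luminescence from peptide-aminoluciferin cleavage. AC50 came from Hill fits, normalized to DMSO and 100 uM tamoxifen.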

[8] = Cellular Toxicity (caspase-3) BJ (AID 658); conditions: BJ fibroblasts, luminescence, normalized: DMSO 0%, staurosporine 100%; series mostly up to 91.7 µM
Procedure, shortened: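 BJ human foreskin fibroblasts, 1000 cells/well, treated 16 hours at 37 °C in complete medium; caspase 3/7 activity by Caspase-Glo luminescence after 1 hr at room temperature. Normalized to DMSO and 10 uM staurosporine; AC50 from Hill fits.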

[9] = Cellular Toxicity (caspase-3) MRC-5 (AID 659); conditions: MRC-5 cells, luminescence, normalized: DMSO 0%, 10 µM staurosporine 100%; series mostly up to 91.7 µM
Procedure, shortened: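 MRC-5 human normal lung fibroblasts, 1500 cells/well, treated 16 h at 37 °C in complete medium. Caspase 3/7 measured by Caspase-Glo luminescence after 1 h at room temperature. Normalized to DMSO and 10 uM staurosporine; AC50 from Hill fit.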

[10] = Cellular Toxicity (caspase-3) Hek293 (AID 664); conditions: HEK293 caspase-3 activation, DMSO = 0%, 100 µM tamoxifen = 100%; at 92.2 µM (top of the series);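 also: cells exposed to compound for 16 h at 37 °C before readout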
Procedure, shortened: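 HEK293 cells were exposed to compounds in complete medium for 16 hr at 37 °C, then caspase-3/7 activity was read by Caspase-Glo 3/7 luminescence after 20 min at room temperature. Data normalized to DMSO and 100 uM tamoxifen; AC50 from Hill fits.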

[11] = Cellular Toxicity (caspase-3) N2a (AID 665); conditions: N2a cells, luminescence, normalized: DMSO 0%, 10 µM staurosporine 100%; series mostly up to 92.2 µM;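 also: compound exposure lasted 16 h at 37 °C before readout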
Procedure, shortened: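 Mouse N2a neuroblastoma cells (1500/well) were treated with compounds for 16 h at 37 °C, then caspase-3/7 activity was read by Caspase-Glo luminescence after 1 h at room temperature. Data were normalized to DMSO and 10 uM staurosporine; AC50 from Hill fits.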

[12] = Cellular Toxicity (caspase-3) NIH 3T3 (AID 666); conditions: NIH 3T3 caspase-3 activation, apoptosis/toxicity; series mostly up to 92.2 µM;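 also: caspase signal read after 16 h compound exposure; 0% = DMSO basal and 100% = 100 µM tamoxifen stimulation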
Procedure, shortened: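 Mouse NIH 3T3 fibroblasts (1000 cells/well) were treated with compound for 16 hr at 37°C in complete medium; caspase-3/7 activity was read by Caspase-Glo luminescence. Normalized to DMSO and 100 uM tamoxifen; AC50 from Hill fits.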

[13] = MultiTox-Fluor Cytotoxicity Assay - LYMP1-001 - Dead Cells (AID 946); conditions: LYMP1-001 lymphoblastoid cells, dead-cell protease fluorescence; series mostly up to 92.2 µM
Procedure, shortened: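 Seed 2500 LYMP1-001 cells/well, incubate 5 hr at 37 C; add compound, 16 hr at 37 C; add MultiTox-Fluor reagent, 60 min RT; read dead-cell fluorescence Ex/Em=485/520. Normalize to DMSO and 15 uM tetraoctylammonium bromide.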

[14] = MultiTox-Fluor Cytotoxicity Assay - LYMP1-002 - Live Cells (AID 955); conditions: LYMP1-002 lymphoblastoid live-cell protease fluorescence viability; series mostly up to 46.1 µM; also: % is scaled to controls: 0 for no effect and ±100 for the full control effect
Procedure, shortened: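 Human lymphoblastoid LYMP1-002 cells, 2500/well in complete medium, rested 5 hr at 37 C, then exposed to compounds for 16 hr at 37 C. Live-cell protease cleavage of GF-AFC read by fluorescence (Ex/Em 405/510) after 60 min at room temperature; AC50 from Hill fits.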

[15] = MultiTox-Fluor Cytotoxicity Assay - LYMP1-003 - Dead Cells (AID 961); conditions: LYMP1-003 lymphoblastoid cells, dead-cell protease fluorescence; series mostly up to 92.2 µM; also: nearly all actives have a fitted effect of over 70% in size
Procedure, shortened: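 LYMP1-003 lymphoblastoid, 2500 cells/well, 5 hr settle then 16 hr cpd at 37 C; MultiTox-Fluor reagent 60 min RT; Ex/Em 485/520 dead-cell signal; norm. DMSO = 0%, 15 uM tetraoctylammonium bromide = 100%; Hill AC50.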

[16] = Cell Viability - LYMP2-008 (AID 980); conditions: LYMP2-008 lymphoblastoid cell viability, qHTS; series mostly up to 92.2 µM; also: % is scaled to controls: 0 for no effect and ±100 for the full control effect; nearly all actives have a fitted effect of over 60% in size
Procedure, shortened: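 Human lymphoblastoid cells (2500/well) were plated, held 5 hr at 37 C, then exposed to compounds for 24 hr at 37 C in complete medium. Intracellular ATP was read by CellTiter-Glo luminescence; AC50 from Hill-fitted concentration-response.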

[17] = Cell Viability - LYMP1-002 - Assay at 24 hr (AID 993); conditions: LYMP1-002 lymphoblastoid cells viability; series mostly up to 92.2 µM; also: % is scaled to controls: 0 for no effect and ±100 for the full control effect
Procedure, shortened: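 Human lymphoblastoid LYMP1-002 cells, 2500/well in complete medium, were treated with compounds for 24 h at 37 C; intracellular ATP was read by CellTiter-Glo luminescence. AC50 values came from Hill-equation fits of qHTS concentration-response data.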

[18] = qHTS Assay for Identification of Small Molecule Inducers of Hypoxia Response (AID 2120; active = well fitted curve in the direction sought with a large enough effect in the signal ratio, with a control signal flat, not every such curve was filed as active; the % refers to the signal ratio; also: 0% is about no effect); conditions: hypoxia response reporter cells, beta-lactamase ratio readout; series mostly up to 104 µM
Procedure, shortened: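 HRE-beta-lactamase reporter in CellSensor HRE-bla ME-180 cells, 2500 cells/well in Opti-MEM with 0.5% dialyzed FBS; compounds tested as titration series, 17 h at 37 degrees C. CCF4 substrate 2.5 h at room temperature; AC50 from 460/530 nm ratio.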

[19] = target: Peroxisome proliferator-activated receptor alpha (Homo sapiens) (UniProt Q07869); experiment: qHTS assay for small molecule agonists of the peroxisome proliferator-activated receptor alpha (PPARalpha) signaling pathway (AID 651778); conditions: PathHunter PPARalpha complementation, chemiluminescence, 6 h; stronger effect = higher value; also: % of control where 0% means no effect
Sequence of Peroxisome proliferator-activated receptor alpha (Homo sapiens) (Q07869 whole entry, looked up, the tested form may be a part): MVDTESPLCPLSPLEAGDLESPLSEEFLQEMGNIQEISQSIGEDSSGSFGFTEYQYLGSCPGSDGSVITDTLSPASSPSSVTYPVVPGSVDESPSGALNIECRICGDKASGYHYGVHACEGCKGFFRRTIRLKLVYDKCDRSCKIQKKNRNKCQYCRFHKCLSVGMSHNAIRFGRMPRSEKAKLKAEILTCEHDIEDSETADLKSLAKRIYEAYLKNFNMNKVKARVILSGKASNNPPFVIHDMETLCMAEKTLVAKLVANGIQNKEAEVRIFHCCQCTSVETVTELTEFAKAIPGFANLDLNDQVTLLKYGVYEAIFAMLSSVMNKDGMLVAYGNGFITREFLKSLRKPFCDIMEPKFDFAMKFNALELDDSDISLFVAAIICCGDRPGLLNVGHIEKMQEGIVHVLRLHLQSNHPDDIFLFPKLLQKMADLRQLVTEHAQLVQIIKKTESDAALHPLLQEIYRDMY
Procedure, shortened: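 Enzyme-fragment complementation assay in which ligand-bound PPARalpha translocates and forms an active enzyme that generates chemiluminescence. Cells were plated overnight, exposed to compound for 6 hr at 37 C, and then given detection reagent for 60 min at room temperature.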

[20] = qHTS assay for cell viability of the p53RE-bla HCT-116 cell line (AID 743292); conditions: p53RE-bla HCT-116 viability, ATP luminescence, 16 h; series mostly up to 95 µM; also: % is scaled to controls: 0 for no effect and ±100 for the full control effect; nearly all actives have a fitted effect of over 55% in size
Procedure, shortened: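 CellSensor p53RE-bla HCT-116 cells, 4,000/well, preincubated 5 h at 37 C, then exposed to compounds in DMSO for 16 h at 37 C. Viability read as CellTiter-Glo luminescence (intracellular ATP) after 30 min at room temperature.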

CNC(=O)O/N=C/C(C)(C)S(C)=O (stereo not given)
inactive: Potency [1] > 92 µM | Potency [2] > 92 µM | Potency [3] > 92 µM | Potency [4] > 92 µM | Potency [5] > 92 µM | Potency [6] > 92 µM | outcome [7] | outcome [8] | outcome [9] | caspase-3 activation [10] -2.67% | outcome [11] | Potency [12] | outcome [13] | outcome [14] | Potency [15] | Potency [16] | Potency [17] | Potency [18] | max response [19] -3.1% and 0.659% | Potency [20]

CN(C)C(=O)Cl
inactive: Potency [1] > 92 µM | Potency [2] > 92 µM | Potency [3] > 92 µM | Potency [4] > 92 µM | Potency [5] > 92 µM | Potency [6] > 92 µM | outcome [7] | outcome [8] | outcome [9] | caspase-3 activation [10] -0.876% | outcome [11] | Potency [12] | outcome [13] | outcome [14] | Potency [15] | Potency [16] | Potency [17] | Potency [18] | max response [19] -4.05% | Potency [20]

CCCN(CCC)c1c([N+](=O)[O-])cc(C(F)(F)F)cc1[N+](=O)[O-]
inactive: Potency [1] > 92 µM | Potency [2] > 92 µM | Potency [3] > 92 µM | Potency [4] > 92 µM | Potency [5] > 92 µM | Potency [6] > 92 µM | outcome [7] | outcome [8] | outcome [9] | caspase-3 activation [10] 3.06% | outcome [11] | Potency [12] | outcome [13] | outcome [14] | Potency [15] | Potency [16] | Potency [17] | Potency [18] | max response [19] 2.49% and -0.599% | Potency [20]

Nc1ccccc1-c1ccccc1
inactive: Potency [1] > 92 µM | Potency [2] > 92 µM | Potency [3] > 92 µM | Potency [4] > 92 µM | Potency [5] > 92 µM | Potency [6] > 92 µM | outcome [7] | outcome [8] | outcome [9] | caspase-3 activation [10] 1.72% | outcome [11] | Potency [12] | outcome [13] | outcome [14] | Potency [15] | Potency [16] | Potency [17] | Potency [18] | max response [19] -2.98% | Potency [20]

O=[N+]([O-])c1ccccc1-c1ccccc1
inactive: Potency [1] > 92 µM | Potency [2] > 92 µM | Potency [3] > 92 µM | Potency [4] > 92 µM | Potency [5] > 92 µM | Potency [6] > 92 µM | outcome [7] | outcome [8] | outcome [9] | caspase-3 activation [10] -1.39% | outcome [11] | Potency [12] | outcome [13] | outcome [14] | Potency [15] | Potency [16] | Potency [17] | Potency [18] | max response [19] -6.56% | Potency [20]

COC(=O)c1ccccc1N
inactive: Potency [1] > 92 µM | Potency [2] > 92 µM | Potency [3] > 92 µM | Potency [4] > 92 µM | Potency [5] > 92 µM | Potency [6] > 92 µM | outcome [7] | outcome [8] | outcome [9] | caspase-3 activation [10] -1.69% | outcome [11] | Potency [12] | outcome [13] | outcome [14] | Potency [15] | Potency [16] | Potency [17] | Potency [18] | max response [19] -6.67% | Potency [20]

Cc1cc(-c2cc(C)c(N)c(C)c2)cc(C)c1N
inactive: Potency [1] > 92 µM | Potency [2] > 92 µM | Potency [3] > 92 µM | Potency [4] > 92 µM | Potency [5] > 92 µM | Potency [6] > 92 µM | outcome [7] | outcome [8] | outcome [9] | caspase-3 activation [10] -0.121% | outcome [11] | Potency [12] | outcome [13] | outcome [14] | Potency [15] | Potency [16] | Potency [17] | Potency [18] | max response [19] -3.9% | Potency [20]

Oc1cc(Cl)cc(Cl)c1
inactive: Potency [1] > 92 µM | Potency [2] > 92 µM | Potency [3] > 92 µM | Potency [4] > 92 µM | Potency [5] > 92 µM | Potency [6] > 92 µM | outcome [7] | outcome [8] | outcome [9] | caspase-3 activation [10] -1.48% | outcome [11] | Potency [12] | outcome [13] | outcome [14] | Potency [15] | Potency [16] | Potency [17] | Potency [18] | max response [19] 5.88% | Potency [20]
